What is called inhibition is the change of the read-out against control, counted positive when it falls.

Among all 340,000 compounds or so, about 2,100 (0.62%) were called active. A selection follows. Measured potencies and affinities stand elsewhere. Values without a mark were called inactive.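 The calls were made as follows: active = first-screen hits whose inhibition reached a set limit at any dose in the follow-up dose series; inconclusive = inhibition above the set first-screen limit but never retested; inactive = the rest.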

For this test, the target named is Rac GTPase-activating protein 1 (Homo sapiens) (UniProt Q9H0H5). Briefly: blockers of MgcRacGAP-driven Rac1 GTP hydrolysis – biochemical, ADP Hunter fluorescence, primary and confirmatory, confirmation (AID 624330).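 Also: fluorescence reports GDP produced by GAP-driven GTP hydrolysis.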 The following applies: MgcRacGAP-stimulated Rac1 GTP hydrolysis, at 30 µM, stronger effect = higher value, GST-tagged Rac1 F28L mutant substrate.
Chain of Rac GTPase-activating protein 1 (Homo sapiens) (Q9H0H5 whole entry, looked up): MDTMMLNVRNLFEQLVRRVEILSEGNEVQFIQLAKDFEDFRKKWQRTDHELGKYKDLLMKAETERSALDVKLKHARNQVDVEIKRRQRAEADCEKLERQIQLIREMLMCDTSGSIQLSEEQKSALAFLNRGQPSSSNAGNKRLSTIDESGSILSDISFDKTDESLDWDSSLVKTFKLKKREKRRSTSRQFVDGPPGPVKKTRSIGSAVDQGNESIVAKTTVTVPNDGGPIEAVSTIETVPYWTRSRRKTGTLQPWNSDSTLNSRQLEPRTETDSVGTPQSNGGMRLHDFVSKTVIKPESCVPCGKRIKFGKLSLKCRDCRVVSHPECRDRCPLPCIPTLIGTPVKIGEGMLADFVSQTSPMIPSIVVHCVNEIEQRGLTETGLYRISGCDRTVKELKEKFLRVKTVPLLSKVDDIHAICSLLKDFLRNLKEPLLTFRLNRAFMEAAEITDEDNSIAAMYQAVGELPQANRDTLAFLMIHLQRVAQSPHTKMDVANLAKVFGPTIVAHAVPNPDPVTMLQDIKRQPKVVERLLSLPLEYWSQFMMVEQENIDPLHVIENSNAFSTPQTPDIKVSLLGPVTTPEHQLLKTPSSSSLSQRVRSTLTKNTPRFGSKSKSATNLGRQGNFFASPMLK
Regarding `Clc1ccc(OCCCCN2CCCCC2)cc1`, the inhibition is 28.9%.
On to `COc1ccc(OCC#CCNC(C)(C)C)cc1`, for which the inhibition is 18%.
For `OC(COc1ccc(Cl)cc1)CN1CCCCC1` (stereo not given), the inhibition is -6.24%.
With `CC(C)NCC(O)COCCOc1ccc(Cl)cc1` (stereo not given) the figure was -1.4%.
Take `CN(C)CCCNc1ncnc2oc(-c3ccccc3)c(-c3ccccc3)c12`: the inhibition was 10.3%.
With `COc1ccccc1NC(=O)Cn1c(C)nc2c(sc(=S)n2Cc2ccco2)c1=O` the figure was 8.75%.
With `COC(=O)[C@H]1C[C@H]1[C@@H](NC(=O)c1ccc[nH]1)c1ccccc1` the figure was -1.4%.
With `CC(=O)c1ccc(N2CCN(CC(=O)NCc3ccccc3)CC2)cc1` the figure was 6.75%; with `CN(Cc1ccccc1)c1nc2c(c(=O)[nH]c(=O)n2C)n1CCOc1ccccc1`, 13.5%; with `O=c1/c(=C/c2ccccn2)sc2nc3ccccc3n12`, 6.92%.
For the molecule `Cc1ccc2c(nc3s/c(=C\c4ccc(-c5ccccc5C(=O)O)o4)c(=O)n32)c1C`, the inhibition is 19.4%.
For `CC1(C)CC(=O)C(N=Nc2ccc(-c3ccccc3)cc2)=C(O)C1`, the inhibition is 9.24%.
With `CC1(C)OC(=O)C(=CNCCc2ccc(O)cc2)C(=O)O1` the figure was 17.2%; with `O=C(Cn1nnc(-c2ccc(Cl)cc2)n1)NC1CCS(=O)(=O)C1` (stereo not given), 9.8%; with `N#Cc1c(N)n(Cc2ccccc2)c(=O)c2cc([N+](=O)[O-])ccc12`, 9.07%.
With `O=c1c2c([N+](=O)[O-])cc([N+](=O)[O-])cc2sn1Cc1ccccc1` the figure was 31%.
With `O=C1c2ccc([N+](=O)[O-])cc2S(=O)(=O)N1Cc1ccccc1` the figure was 11.7%.
Take `O=[N+]([O-])c1ccc(S(=O)Cc2ccccc2)c([N+](=O)[O-])c1` (stereo not given): the inhibition was 4.1%.
With `CCOC(=O)C(=CNc1ccc(O)c(C(=O)OC)c1)C(=O)OCC` the figure was 17%.
With `Cc1c(C(=O)COC(C)(C)C)[nH]c2ccccc12` the figure was 8.87%; with `O=C(NNC1OC(CO)C(O)C(O)C1O)c1cccc(Br)c1` (stereo not given), 0.41%.
With `COc1ccc(N/C=C/C(=O)C(C)(C)C)cc1` the figure was 16.3%; with `CC(=O)Nc1ccc(N/C=C/C(=O)C(C)(C)C)cc1`, 7.27%; with `O=C(O)CCCn1ccc2cc(S(=O)(=O)N3CCCC3)ccc21`, 4.17%.
With `Cc1cc(Br)ccc1OCCN1CCCC1`, the inhibition was 31.4%.
With `CC1CCN(CCCOc2ccc(Cl)cc2Br)CC1` the figure was 20.7%; with `Cc1cc(Br)ccc1OCCOCCN1CCCC1`, 21.4%; with `Clc1ccc(OCCCN2CCCCC2)c(Br)c1`, 27.6%.
With `COC(=O)C1C(O)=C(C=Nc2ccccc2)C(=O)CC1(C)C` (stereo not given) the figure was -0.8%; with `CCCC(=O)C1=C(O)C(C(=O)OC)C(C)(C)CC1=Nc1ccc(N)cc1` (stereo not given), 7.34%; with `CCC(=NCc1ccccc1)C1=C(O)C(C(=O)OC)C(C)(C)CC1=O` (stereo not given), 2.32%.
With `CCCCC(=Nc1ccc(N)cc1)C1=C(O)C(C(=O)OC)C(C)(C)CC1=O` (stereo not given) the figure was 28.1%; with `COC(=O)C1C(O)=C(C=Nc2ccc3ccccc3c2)C(=O)CC1(C)C` (stereo not given), 4.62%.
In the case of `CCCC(=Nc1ccccc1)C1=C(O)C(C(=O)OC)C(C)(C)CC1=O` (stereo not given), the inhibition is -1.06%.
With `CC(C)Cn1c(N)c(/C=N/NC(=O)c2ccc(Cl)cc2)c(=O)n(C)c1=O` the figure was 14.9%; with `Cc1cccc(CNc2ccc(C(CC(N)=O)NC(=O)c3ccccc3)cc2[N+](=O)[O-])c1` (stereo not given), -3.89%; with `O=C(CSc1nccn1-c1ccc(Cl)cc1)N1CCCc2ccccc21`, 4.77%.
With `Cc1ccc(NC(=O)N2CCCc3ccccc32)cc1C` the figure was 3.97%; with `Cc1ccc2nc(C)cc(C(=O)OCC(=O)Nc3cccnc3Cl)c2c1`, 5.5%.
For `COC(=O)c1ccc(Oc2coc3cc(OCc4ccc([N+](=O)[O-])cc4)ccc3c2=O)cc1`, the inhibition was -3.99%.
For the molecule `CCN1CCN(CCNC(=O)Cn2c(=O)c3cccn3c3ccc(F)cc32)CC1`, the inhibition was 13.8%.
With `C#CCNC(=O)C1=C[C@@H](C2CCCCC2)C[C@@H](OCCCCO)O1` the figure was 6.51%.
With `C=CCn1c(SCCNC(C)=O)nc2cc(-c3ccccc3)sc2c1=O` the figure was -6.43%; with `CCN(CC)CCOC(=O)/C=C/c1ccccc1`, 8.82%; with `CCN(CC)C(=O)/C=C/c1ccccc1`, 10.4%.
In the case of `COc1cccc(CNC(=O)CCC2CCCN(C(=O)c3ccc(C)nc3)C2)c1` (stereo not given), the inhibition was -7.59%.
`CN1C(=O)S/C(=C\c2ccccc2OCc2ccc(C(=O)O)cc2)C1=O`: the inhibition was 7.03%.
With `O=C1NC(=S)N/C1=C\c1ccccc1OCc1ccc(C(=O)O)cc1` the figure was 7.81%.
On to `CCCCC(=O)Nc1nn(CC(C)C)c2nc3ccccc3cc12`, for which the inhibition was -1.14%.
With `Cc1cccc(N2C(=O)CCC2=O)c1` the figure was 7.43%; with `OCCN(Cc1ccccc1)Cc1cccc(C(F)(F)F)c1`, 16.5%.
With `Cc1nnc2ccc(N3CCN(c4cccc(C(F)(F)F)c4)CC3)nn12` the figure was 5.89%; with `Cc1cccc(N2N=C(C(=O)O)CCC2=O)c1`, -5.61%; with `CCOc1cccc(CN2CCN(c3cccc(C(F)(F)F)c3)CC2)c1O`, 0.147%.
With `COCC(=O)N1CCN(c2cccc(C(F)(F)F)c2)CC1` the figure was 4.48%.
For `Cc1cc(=O)c(C(=O)O)nn1-c1cccc(C(F)(F)F)c1`, the inhibition was 6.55%.
With `FC(F)(F)c1cccc(N2CCc3cn[nH]c32)c1`, the inhibition is 12.6%.
Consider `COC(=O)c1sccc1NC(=O)CN(C)NS(=O)(=O)c1ccc([N+](=O)[O-])cc1`, for which the inhibition is -4.11%.
With `CNC(=S)NCCCc1ccccc1` the figure was 8.61%.
With `C/C=C(\C)C(=O)OC1[C@H](OC(C)=O)C2(CO)C(CC1(C)C)C1=CCC3C4(C)CCC(O[C@@H]5O[C@H](C(=O)O)[C@@H](O[C@@H]6O[C@H](CO)[C@@H](O)[C@H](O)[C@H]6O)[C@H](O)[C@H]5O[C@H]5O[C@H](CO)[C@@H](O)[C@H](O)[C@H]5O)[C@](C)(CO)C4CCC3(C)[C@]1(C)C[C@H]2O` (stereo not given in full) the figure was 1.06%; with `COCCOC1CCN(C(=O)C2CCC(=O)N(CCc3ccccc3)C2)CC1` (stereo not given), 9.57%; with `CCC(=O)c1ccc(CCCCCC(=O)O)s1`, 3.88%.
With `O=C(O)/C=C/C(=O)Nc1ccccc1SC(F)(F)F` the figure was -1%.
Turning to `COc1ccc([N+](=O)[O-])cc1N(CC(=O)NCCCOC(C)C)S(C)(=O)=O`, the inhibition is 7.79%.
With `Cc1ccc(C)c(NC(=O)C2CCCN(c3cnccn3)C2)c1` (stereo not given) the figure was 14.2%; with `C/C(=N\NC(=O)c1cc(O)ccc1O)c1cccc(NC(=O)c2cccc(Cl)c2)c1`, 25.5%; with `C/C(=N\NC(=O)c1cccc(N/N=C(\C)c2ccccc2)c1)c1ccccc1`, 0.42%.
With `O=C(CCC1CCCN(C(=O)c2cncs2)C1)NCc1ccc(F)c(F)c1` (stereo not given) the figure was 4.71%; with `CC(C)Sc1nc2ccsc2c(=O)[nH]1`, 8.22%.
With `O=C(CC1CCCC1)Nc1ccc(Cl)c(S(=O)(=O)N2CCOCC2)c1` the figure was 1.97%; with `Cc1ccnc(NC(=S)NC(=O)/C=C/c2ccc(Cl)cc2)c1`, 3.91%; with `CCOCCCn1c(SCc2ccccc2)nnc1-c1ccncc1`, 7.47%.
As to `CN(C)CCCn1c(SCc2c(Cl)cccc2Cl)nnc1-c1ccncc1`, the inhibition was 25.2%.
With `Cc1cc(C)cc(NC(=O)c2cc3c(=O)n4ccccc4nc3s2)c1` the figure was 7.35%.
With `CC(C)(C)NC(=O)COC(=O)c1ccc(Cl)nc1` the figure was 2.54%; with `COc1ccc(NC(=O)C[C@H]2C(=O)N(c3ccc(Br)cc3)C[C@@H]2c2ccc(OC)cc2)cc1`, 15.9%; with `COc1ccc([C@H]2CN(c3ccccc3)C(=O)[C@@H]2CC(=O)Nc2ccccc2)cc1`, 9.26%.
With `COc1ccc(-c2csc(N(CCCN(C)C)C(=O)c3cc(OC)c(OC)c(OC)c3)n2)cc1` the figure was 4.15%; with `Nc1ccc2c(c1)Cc1cc([N+](=O)[O-])ccc1-2`, 14.4%; with `O=[N+]([O-])c1ccc(N2CCN(c3ccccc3O)CC2)c(Cl)c1`, -5.04%.
Turning to `O=[N+]([O-])c1ccc2c(c1)Cc1cc(F)ccc1-2`, the inhibition was -1.78%.
`CC(C)(C)C(=O)N1CCN(c2ccc([N+](=O)[O-])cc2Cl)CC1`: the inhibition was 5.07%.
With `Brc1ccc(-c2noc(C3CCCCC3)n2)cc1` the figure was 11.8%; with `Cc1cc(C)n(-c2cccc(Cl)c2C#N)n1`, 7.18%.
With `CCOC(=O)c1c(C)c(C(=O)Nc2ccc(F)cc2)c(C)n1C` the figure was 1.27%; with `CCOC(=O)c1sc(C)c2c1NC1(CCCCCC1)NC2=O`, 1.2%; with `COc1ccc(/C=N/NC(=O)c2cccnc2)cc1O`, 28.2%.
For `COc1cc(/C=N/NC(=O)c2cnccn2)cc(OC)c1OC`, the inhibition is 3.55%.
With `COc1cccc(/C=N/NC(=O)c2cnccn2)c1` the figure was 8.84%; with `COc1cc(OC)c(OC)cc1/C=N/NC(=O)c1cnccn1`, 9.21%; with `CSc1ccccc1NC(=O)CN1CCN(c2ccccn2)CC1`, 6.87%.
With `Cc1ccc2nc(C)cc(N/N=C/c3ccccc3O)c2c1` the figure was 9.12%; with `COc1ccccc1/C=N/Nc1cc(C)nc2ccc(C)cc12`, 14.4%; with `COc1ccc2nc(C)cc(N/N=C/c3ccc(F)cc3)c2c1`, 13.3%.
With `COc1ccc2nc(C)cc(N/N=C/c3ccccc3)c2c1` the figure was 19.7%.

Values taken from PubChem BioAssay AID624330 (Southern Research Specialized Biocontainment Screening …, 2012).
